This note sets out measurements from PubChem BioAssay (EPA / NIEHS).

For assay [1], the target named is Cellular tumor antigen p53 (Homo sapiens) (UniProt P04637). As to the kind of experiment: TOX21_p53_BLA_p2_ratio: Tox21 HCT-116 p53 Agonism Beta-lactamase Assay, Ratio, Phase 2 (AID 2283592). A digest of the protocol:
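DMSO-normalized, positive-direction endpoint derived from the 460 nm/530 nm FRET ratio in HCT116 p53 beta-lactamase reporter cells exposed 16 h at 37C and loaded with CCF4-AM for 2 h.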

Assay [2] is described as follows: TOX21_p53_BLA_p3_viability: Viability Assessment in the Tox21 HCT-116 p53 Agonism Beta-lactamase Assay, Phase 3 (AID 2283593).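 Further: cells exposed to compound for 16 h before reading.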 The method, boiled down: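 Cellular ATP was quantified by CellTiter-Glo luminescence, read after 30 min at room temperature. Beforehand, HCT116 cells (4000/well) received compound 5 h post-seeding, 217-fold diluted from DMSO, then incubated 16 h at 37C.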

Assay [3] addresses Cellular tumor antigen p53 (Homo sapiens) (UniProt P04637). The experiment in a line: TOX21_p53_BLA_p3_ratio: Tox21 HCT-116 p53 Agonism Beta-lactamase Assay, Ratio, Phase 3 (AID 2283596). The method, boiled down:
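Cells were seeded at 4000/well, rested 5 h at 37C, then dosed with DMSO compound solutions (217-fold dilution) for 16 h. CCF4-AM substrate was loaded for 2 h at room temperature, and the 460/530 nm emission ratio was fitted for gain of signal versus DMSO.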

For assay [4] the target is unchanged. The experiment in a line: TOX21_p53_BLA_p5_ratio: Tox21 HCT-116 p53 Agonism Beta-lactamase Assay, Ratio, Phase 5 (AID 2283599). The method, boiled down:
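Beta-lactamase reporter ratio (blue 460 nm over green 530 nm, 405 nm excitation) after 2 h CCF4-AM loading, in HCT-116 cells exposed 16 h at 37 C to compounds pinned at 217-fold dilution. Increases relative to DMSO baseline scored.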

Assay [5] can be described thus: TOX21_p53_BLA_p5_viability: Viability Assessment in the Tox21 HCT-116 p53 Agonism Beta-lactamase Assay, Phase 5 (AID 2283600). The method, boiled down:
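Here cell health was gauged by ATP levels in wells holding 4000 cells, each treated 16 h with DMSO-delivered compounds at 217-fold dilution; reduced luminescence marked toxicity.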

Assay [6] has as its target Cellular tumor antigen p53 (Homo sapiens) (UniProt P04637). As to the kind of experiment: TOX21_p53_BLA_p4_ratio: Tox21 HCT-116 p53 Agonism Beta-lactamase Assay, Ratio, Phase 4 (AID 2283601). The method, boiled down: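 Signal is the blue/green (460nm/530nm) ratio of cleaved versus uncleaved CCF4-AM substrate, read after 2 h substrate loading. Cells were HCT116 carrying the p53-responsive beta-lactamase reporter, dosed 16 h at 37C, 5% CO2; CellTiter-Glo measured in parallel.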

Assay [7] in a line: TOX21_p53_BLA_p4_viability: Viability Assessment in the Tox21 HCT-116 p53 Agonism Beta-lactamase Assay, Phase 4 (AID 2283597).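 Further: hits lower the luminescence signal meaning cytotoxicity.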 The method, boiled down:
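In this multiplexed secondary endpoint, HCT116 cells (4000 per well, compound at 5 h, 16 h treatment) received CellTiter-Glo after the beta-lactamase read. Luminescence after 30 min RT reflects ATP, and falling signal marks cytotoxicity.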

Values joined by “and” are separate entries in the source; they are usually repeats but may differ in a detail not shown here. Identical values can stand only once. Inconclusive results are not listed. More than one record can exist for a structure, and the calls need not agree. Active and inactive are the calls of the source. How the source made its calls: active means hit-call score of the fitted dose curve at least 0.9, where 1 is the maximum; inconclusive means response in the unintended direction; inactive means score below 0.9.

Chain of Cellular tumor antigen p53 (Homo sapiens) (P04637 whole entry, looked up): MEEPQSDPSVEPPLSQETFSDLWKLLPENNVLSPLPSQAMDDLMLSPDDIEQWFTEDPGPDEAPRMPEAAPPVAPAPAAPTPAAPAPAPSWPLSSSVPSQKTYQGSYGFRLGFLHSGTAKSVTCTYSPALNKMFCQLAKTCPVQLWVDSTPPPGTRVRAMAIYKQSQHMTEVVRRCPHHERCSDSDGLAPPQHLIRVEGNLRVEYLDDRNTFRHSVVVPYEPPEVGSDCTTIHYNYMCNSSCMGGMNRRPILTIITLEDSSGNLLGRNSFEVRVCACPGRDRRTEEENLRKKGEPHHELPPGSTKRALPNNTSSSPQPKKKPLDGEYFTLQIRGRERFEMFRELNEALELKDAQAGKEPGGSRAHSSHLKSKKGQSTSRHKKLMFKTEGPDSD

On to `CC(C)(C)C(=O)c1ccccc1`, for which the outcome in assay [1], in assay [2], in assay [3], in assay [4], in assay [5] and in assay [6] was inactive.
Turning to `Nc1cccc(S(=O)(=O)c2cccc(N)c2)c1`, the result in assay [1], in assay [2], in assay [3], in assay [4], in assay [5] and in assay [6] was inactive.
`O=C1C(c2[nH]c3ccc(S(=O)(=O)O)cc3c2O)=Nc2ccc(S(=O)(=O)O)cc21`: the outcome in assay [1], in assay [2], in assay [3], in assay [4], in assay [5] and in assay [6] was inactive.
With `NCCOCCO`, the result in assay [1], in assay [2], in assay [3], in assay [7], in assay [4] and in assay [6] was inactive.
Take `CC(=O)OCc1ccc2c(c1)OCO2`: the outcome in assay [1], in assay [2], in assay [3], in assay [4], in assay [5] and in assay [6] was inactive.
As to `C=CC[N+](C)(C)CC=C`, the result in assay [1], in assay [2], in assay [3], in assay [4], in assay [5] and in assay [6] was inactive.
Regarding `O=C(O)c1cn(-c2ccc(F)cc2)c2cc(N3CCNCC3)c(F)cc2c1=O`, the outcome in assay [1], in assay [2], in assay [3], in assay [4] and in assay [6] was inactive.
On to `CCCc1ccccc1O`, for which the outcome in assay [1], in assay [2], in assay [3], in assay [4], in assay [5] and in assay [6] was inactive.
With `CC1CCC(C(C)CS)CC1S` (centres undefined), the outcome in assay [1], in assay [2], in assay [3], in assay [7], in assay [4] and in assay [5] was inactive. The result in assay [6] was inactive.
Consider `CCCCCC(=O)OCCc1ccccc1`, for which the outcome in assay [1], in assay [2], in assay [3] and in assay [5] was inactive.
As for `CCCCCCCCCCCCCC(=O)O`, the result in assay [1], in assay [2], in assay [3], in assay [4], in assay [5] and in assay [6] was inactive.
As to `O=c1[nH]nnc2ccccc12`, the outcome in assay [1], in assay [2], in assay [3], in assay [4], in assay [5] and in assay [6] was inactive.
Take `c1ccc(CCCc2ccccn2)cc1`: the outcome in assay [1], in assay [2], in assay [3], in assay [4], in assay [5] and in assay [6] was inactive.
As to `CN(C)CCOCCN(C)C`, the result in assay [1], in assay [2], in assay [3], in assay [7], in assay [4] and in assay [5] was inactive. For the same compound, the result in assay [6] was inactive.
For `CCCCC/C=C/C=C/C=O`, the outcome in assay [1], in assay [3], in assay [4], in assay [5] and in assay [6] was inactive. Moreover, the AC50 in assay [2] is 86.9 µM (active) and 30.3 µM (active).
Consider `CC(=O)OCCC(C)CC(C)(C)C` (centres undefined), for which the outcome in assay [1], in assay [2], in assay [3], in assay [4], in assay [5] and in assay [6] was inactive.
Turning to `CCCCCNCCCCC`, the outcome in assay [1], in assay [2], in assay [3], in assay [4] and in assay [6] was inactive.
As for `CN(CCOc1ccc(CC2SC(=O)NC2=O)cc1)c1ccccn1` (centres undefined), the result in assay [1], in assay [2], in assay [3], in assay [7], in assay [4] and in assay [6] was inactive.
With `CCc1ccc(C=O)cc1`, the result in assay [1], in assay [2], in assay [3] and in assay [5] was inactive.
Regarding `CC(=O)OCC=Cc1ccccc1`, the outcome in assay [1], in assay [2], in assay [3], in assay [7] and in assay [6] was inactive.
In the case of `CC(C)[C@@H]1CC[C@@H](C)CC1=O`, the result in assay [1], in assay [2], in assay [3], in assay [7], in assay [4] and in assay [6] was inactive.
Regarding `ClCCCl`, the result in assay [1], in assay [2], in assay [3], in assay [7], in assay [5] and in assay [6] was inactive.
`C=C(C)C(=O)O[C@H]1C[C@@H]2CC[C@@]1(C)C2(C)C`: the outcome in assay [1], in assay [2], in assay [3], in assay [4] and in assay [6] was inactive.
Consider `CCCCCCOC(=O)CCCCC`, for which the outcome in assay [1], in assay [2], in assay [4] and in assay [6] was inactive.
Consider `COC(=O)c1ccc(C)cc1`, for which the outcome in assay [1], in assay [2], in assay [7], in assay [4], in assay [5] and in assay [6] was inactive. Besides, the AC50 in assay [6] was 134 pM (active).
Consider `C/C=C(\C)C(=O)OCc1ccccc1`, for which the outcome in assay [1], in assay [2], in assay [3], in assay [5] and in assay [6] was inactive.
As to `CC(C)[C@H]1CC[C@@H](C)CC1=O`, the outcome in assay [1], in assay [2], in assay [4] and in assay [5] was inactive.
With `CC(C)c1cccc(O)c1`, the result in assay [1], in assay [2], in assay [7], in assay [4], in assay [5] and in assay [6] was inactive.
As for `O=C(O)COCCN1CCN(C(c2ccccc2)c2ccc(Cl)cc2)CC1` (centres undefined), the outcome in assay [1], in assay [2], in assay [7], in assay [4], in assay [5] and in assay [6] was inactive.
Turning to `CCCCCCCCCC=O`, the result in assay [1], in assay [2], in assay [5] and in assay [6] was inactive.
In the case of `Cc1ccc(C=O)s1`, the outcome in assay [1], in assay [2], in assay [7], in assay [4], in assay [5] and in assay [6] was inactive.
Regarding `CC(C)(C#N)c1cc(Cn2cncn2)cc(C(C)(C)C#N)c1`, the outcome in assay [1], in assay [2], in assay [4], in assay [5] and in assay [6] was inactive.
